Sampled rows, rich in hits. Any-hit rate of the full collection: about 3.2%.
ClpP mod: qHTS Assay for Activators of ClpP; 340,000 tested, 1.9% active; purified B. subtilis ClpP, FRET peptide cleavage, 20 min; Potency, µM (highest dose often 57.5 µM), for the others: at the top dose activity change, negative = active; ATP-dependent Clp protease proteolytic subunit (Bacillus subtilis (strain 168)), P80244; AID 651965, 2013; active = well fitted falling curve with a large enough effect; inconclusive = small, poorly fitted or top-dose-only effect; inactive = no such curve, though single readings can be large or run the other way; also: the source files actives as falling curves though it sought activators and does not explain the sign; nearly all actives have a fitted effect of over 65% in size
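FRET quenching reversal measured ClpP activation: 10 microg/mL B. subtilis ClpP at pH 8 with the FRET-FV decapeptide, read at 430 nm after 320 nm excitation. The 20-min minus 0-min signal was scaled between DMSO/no-enzyme wells and ADEP (5.8 microM final).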
GLP1R cytotox: qHTS of GLP-1 Receptor Inverse Agonists: Cytotox Screen; AID 624418, 2012; 410,000 tested, 0.13% active; Potency, µM (titrated, usually from 38.3 µM), for inactives: at the top dose activity change, negative = inhibition, usual class: inhibitors; HEK293 cAMP-luciferase reporter cells, luminescence, 24 h;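 also: loss of luciferase light is scored as toxicity; % is scaled to controls: 0 for no effect and ±100 for the full control effect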
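MLSMR compounds, 24 hr on cells at 37 deg C/5% CO2; luminescence after luciferase reagent (12 min RT). Inhibition counted as the undesired cytotoxic outcome.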
GLP-1R inv ag: qHTS of GLP-1 Receptor Inverse Agonists (Inhibition Mode); HEK293 GLP-1R CRE-luciferase, luminescence, 24 h; GLP-1R form is constitutively active; Potency, µM (series often up to 38.3 µM), for the others: at the top dose activity change, negative = inhibition, most hits filed as inhibitors; 410,000 tested, 1.6% active; AID 624417, 2012; also: % is scaled to controls: 0 for no effect and ±100 for the full control effect; nearly all actives have a fitted effect of over 55% in size
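HEK293 cells stably co-expressing constitutively active GLP-1R and a cAMP-responsive luciferase reporter were seeded in DMEM with 10% Nu serum, given compounds after 12 h, and incubated 24 h at 37 deg C. Luminescence was then read.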
GLP-1R agonist: qHTS of GLP-1 Receptor Agonists. 380,000 tested, 0.007% active. Glucagon-like peptide 1 receptor (Homo sapiens), P43220. HEK293 GLP-1R CRE-luciferase, luminescence, 4-6 h; cells express a hypersensitive GLP-1R form. Potency, µM (series often up to 45.6 µM), for the others: top-dose activation, most hits filed as activators; also: % of control where 0% means no effect
* marks the source's active call; other numbers are inactive results; i = inactive; u = inconclusive; x = not tested or not shown; [ ] = remark or other dose. Unless noted, calls follow the shape of the dose curve; as a rule, active = well fitted curve in the direction sought with a large enough effect; inconclusive = small, poorly fitted or top-dose-only effect, or another doubt; inactive = no such curve, though single readings can be large; an effect the other way counts as inactive or inconclusive. Potency is read from the fitted curve at half-maximal effect.

SMILES	ClpP mod	GLP1R cytotox	GLP-1R inv ag	GLP-1R agonist
CCOc1ccccc1CNC(=O)CCc1cn(C)c2ccccc12	u	11%	7.1µM*	9%
COc1cc(C(=O)N(Cc2cc3cc(C)ccc3[nH]c2=O)CC2CCCO2)cc(OC)c1OC (centres undefined)	-4%	-11%	-2%	-8%
O=C(OCCOc1cccc(Cl)c1)c1cc(S(=O)(=O)N2CCCCC2)ccc1N1CCOCC1	u	-2%	5.6µM*	-1%
O=C(Nc1cc(C(F)(F)F)ccc1Cl)c1noc2c1CCCCC2	49%	-3%	-9%	x
CCOC(=O)c1c(NC(=O)c2ccccc2Cl)sc2c1CCCC2	u	16%	6%	x
COc1ccc(Cl)cc1NC(=O)Cn1c(=O)n(Cc2ccco2)c(=O)c2ccc(C(=O)NC3CCCC3)cc21	-9%	-5%	2%	10%
CCC(C(=O)Nc1cc(C)ccc1C)n1c(=O)c(C(F)(F)F)nc2ccccc21 (centres undefined)	-5%	4%	18%	x
COc1ccc(C(=O)C(CN2CCCC2)c2ccccc2)cc1 (centres undefined)	-1%	u	5.6µM*	-17%
O=C(Nc1ccc2ccccc2c1)C(c1ccccc1)C1CCCC1 (centres undefined)	-13%	2%	5µM*	-8%
Cc1ccc(CNC(=O)C(Cc2ccccc2)NS(=O)(=O)c2ccc(Br)s2)cc1 (centres undefined)	4%	-10%	10µM*	7%
CCN1CC=C2C(C#N)=C(N)C(C#N)(C#N)C(c3cc(Cl)ccc3Cl)C2C1 (centres undefined)	22µM*	113%	u	-1%
O=C(CSc1nnc(CNC(=O)c2ccc(F)cc2)o1)NCc1ccccc1Cl	1%	-6%	-12%	0%
CCCCCCCN(CC)CCCC(O)c1ccc(NS(C)(=O)=O)cc1 (centres undefined)	x	x	x	8%
O=C(NCCc1ccccc1)c1ccc(S(=O)(=O)N2CCCCC2)cc1	-2%	-5%	4%	3%
CCCCc1nc(NCC2CCCO2)c(C#N)c2c1COC(C)(C)C2 (centres undefined)	7.9µM*	-2%	-21%	7%
Cc1ccc(NC2=C/C(=N/S(=O)(=O)c3cccs3)c3ccccc3C2=O)cc1	-19%	u	u	-1%
CC(C)(C)c1ccc(S(=O)(=O)NCc2ccc3c(c2)CCN3C(=O)c2ccccc2)cc1	-2%	-12%	u	x
COc1ccc(OCc2cc(=O)[nH]c3ccccc23)cc1	16µM*	-5%	18%	2%
O=C(O)CN(c1ccccn1)S(=O)(=O)c1ccccc1	28µM*	-9%	2%	1%
O[C@H]1CN(Cc2cccs2)[C@@H](c2ccccc2)C[C@@H]1n1cc(-c2ccc(F)cc2)nn1	-2%	-11%	10µM*	-5%
CN(Cc1ccc(C(C)(C)C)cc1)c1cccc2ccccc12	x	x	x	-1%
Cc1ccc(C)c(N(C)C(=O)c2cn(C)c(=O)c3ccccc23)c1	-9%	28%	6.3µM*	x
Cc1cc(C(=O)CN2CCCCC2)c(C)n1-c1ccc(F)cc1	25µM*	-5%	-5%	-3%
CC(C)Oc1ccc(CNC(=O)Cc2ccc(NC(=O)N3CCSc4ncccc43)cc2)cc1	-16%	-9%	u	x
Cc1cccc(CNC(=O)C2CCCN(S(=O)(=O)c3cn(C)cn3)C2)c1 (centres undefined)	-1%	8%	2%	x
SMILES	ClpP mod	GLP1R cytotox	GLP-1R inv ag	GLP-1R agonist
CCOCCCNC(=S)NNC(=O)CCn1nc(C)c(Br)c1C	5%	u	5.6µM*	3%
CCOC(=O)Cc1c(C)nc2cc(-c3ccc(Cl)cc3)[nH]n2c1=O	28µM*	-3%	7%	-3%
Cc1ccc(-n2c3nc(=O)[nH]c(=O)c-3cc3cc([N+](=O)[O-])ccc32)cc1C	x	u	10µM*	8%
COCc1cc(C)nc2sc3c(=O)n(-c4ccccc4C(F)(F)F)nnc3c12	1%	2%	3%	x
O=C1NC(c2ccc3c(c2)OCO3)Nc2ccccc21 (centres undefined)	32µM*	-28%	-9%	-5%
Cc1ccc(NC(=O)c2oc3ccccc3c2NC(=O)C2CCCCC2)cc1	4%	0%	u	0%
CCOCCCNC(=O)/C(C#N)=C/c1cc(OC)c(O)c([N+](=O)[O-])c1	x	u	u	8%
COC(=O)c1sccc1-c1ccc(/C=N/OC(=O)c2ccccc2)o1	32µM*	2%	-3%	-17%
Cc1ccc(-c2noc(-c3ccc(N4CCCCC4C)c([N+](=O)[O-])c3)n2)cc1 (centres undefined)	-1%	5%	15%	x
COC(=O)Cn1c(=NC(=O)c2ccc(S(=O)(=O)N3CCc4ccccc4C3)cc2)sc2cc(OC)ccc21	-23%	6%	6%	0%
O=C(CSc1nc(-c2ccccc2)c(-c2ccccc2)o1)N1CCOCC1	32µM*	6%	1%	13%
CCOC(=O)Cc1c(C)c2c(O)cc(O)cc2oc1=O	25µM*	339%	0%	2%
O=C(Nc1c(C(=O)Nc2ccccc2F)oc2ccccc12)c1cc2ccccc2o1	3%	7%	9%	1%
NC(=O)[C@@H]1CCCN1Cc1c(C(=O)N2CCN(C3CCCCC3)CC2)nc2ccccn12	18µM*	61%	-15%	1%
COCCCNC(=S)Nc1cc2oc3ccccc3c2cc1OC	-24%	u	u	13%
CC1(C)CCCN(C(=O)N2c3ccccc3Sc3ccccc32)C1	-1%	-5%	4.5µM*	6%
CCOC(=O)C1=C(CN(CC)Cc2ccccc2)NC(=O)NC1c1ccc(Cl)cc1 (centres undefined)	-2%	-13%	10µM*	-5%
Cc1c(Cl)cccc1NS(=O)(=O)c1ccccc1	-9%	19%	10µM*	10%
COC(=O)c1ccc(NC(=O)CCc2c(C)nc3c(c(C)nn3C(C)(C)C)c2C)cc1	-1%	1%	-5%	-1%
CCOC(=O)C1CCN(C(=O)c2nn(-c3ccc(OC)cc3)c(=O)c3c2c2ccccc2n3C)CC1	-22%	-12%	9%	x
O=C(NC1CC(=O)N(c2cccc(F)c2)C1)c1cccs1 (centres undefined)	1%	3%	7%	x
CCOc1ccc(CCNC(=O)Cn2c(-c3cccs3)cc3ccccc32)cc1	u	20%	-7%	x
